# Bioassay records from PubChem.
# HEK293 cAMP ctrl: raises cAMP in parental HEK293 cells, TSHR agonist counter-screen; parental HEK293 CNG cAMP sensor, membrane potential fluorescence; Potency, µM (titrated, usually from 57.1 µM), for the others: top-dose activation, actives largely listed as activators; 73,000 tested, 2.5% active; further: % of control where 0% means no effect; nearly all actives have a fitted effect of over 55% in size
#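 Counterscreen for endogenous-receptor signalling: CNG-channel HEK 293 cells report cAMP rise by membrane depolarization. After 60 min dye equilibration with 100 uM RO 20-1724, compounds incubated 30 min before bottom-read fluorescence at 590 nm.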
# TSHR agonist: TSH receptor (human) agonism | P16473 | HEK293-CNG-TSHR cells (CNG channel as cAMP sensor), membrane potential dye, cAMP | Potency, µM (doses to about 57.1 µM), inactives show at the top dose activation, hits mostly activators | 73,000 tested, 0.48% active; active means well fitted activation curve with a large enough effect in the main read-out, with a control signal flat, not every such curve was filed as active; inconclusive means small, poorly fitted or top-dose-only effect, or a change in a side signal; inactive means no such curve, though single readings can be large or run the other way; % of control where 0% means no effect;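 further: the control signal comes from parental cells without the receptor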
# Target sequence (P16473 whole entry, looked up): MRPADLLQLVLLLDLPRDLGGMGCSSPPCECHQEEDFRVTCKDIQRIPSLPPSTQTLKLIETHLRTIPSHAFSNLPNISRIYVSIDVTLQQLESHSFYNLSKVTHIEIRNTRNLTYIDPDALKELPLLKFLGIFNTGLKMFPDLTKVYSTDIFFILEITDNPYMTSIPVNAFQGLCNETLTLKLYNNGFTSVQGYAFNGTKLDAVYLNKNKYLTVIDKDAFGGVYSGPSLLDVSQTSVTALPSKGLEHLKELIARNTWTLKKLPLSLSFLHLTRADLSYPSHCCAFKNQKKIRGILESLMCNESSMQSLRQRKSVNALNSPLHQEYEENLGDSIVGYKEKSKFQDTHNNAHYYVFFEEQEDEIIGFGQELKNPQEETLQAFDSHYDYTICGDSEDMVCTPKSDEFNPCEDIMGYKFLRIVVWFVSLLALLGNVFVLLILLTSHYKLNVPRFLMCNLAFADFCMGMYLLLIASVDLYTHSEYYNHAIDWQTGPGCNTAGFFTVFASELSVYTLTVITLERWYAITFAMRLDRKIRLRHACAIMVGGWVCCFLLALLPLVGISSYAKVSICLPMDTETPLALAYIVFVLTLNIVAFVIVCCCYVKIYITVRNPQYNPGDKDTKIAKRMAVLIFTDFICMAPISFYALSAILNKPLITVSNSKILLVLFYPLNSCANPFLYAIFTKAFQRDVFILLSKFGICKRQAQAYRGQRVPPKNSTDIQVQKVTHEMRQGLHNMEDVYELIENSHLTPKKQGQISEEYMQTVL
#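 cAMP rise detected as CNG-channel membrane depolarization by fluorescent dye (emission 590 nm), 30 min after compound, following 60 min dye loading containing 100 uM RO 20-1724 at room temperature. Cells: TSHR/CNG HEK 293, with parental CNG HEK 293 as control.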
# ERK AVP block: blocks ERK signaling stimulated by vasopressin | HEK293-V1b, vasopressin-stimulated pERK AlphaScreen | Potency, µM (titrated, usually from 57.5 µM), without a hit: at the highest dose activity, negative = inhibition, most hits filed as inhibitors | 72,000 tested, 0.99% active | AID 995; further: on the % scale 0 is the no-effect control and ±100 the full control effect; nearly all actives have a fitted effect of over 55% in size
#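 HEK293 cells stably expressing V1b receptor, seeded overnight in 1% FBS, were treated with compounds for 30 min at 37C, then stimulated 5 min with 25 nM vasopressin; phospho-ERK read by AlphaScreen SureFire after lysis.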
# CRE-bla Fsk: modulators of forskolin-stimulated CRE signaling in CHO cells. 71,000 tested, 2.5% active. AID 662. Potency, µM (series often up to 38.2 µM), inactives show at the highest dose activity change, negative = inhibition, actives largely listed as activators. CHO CRE-bla reporter (cAMP response element driving beta-lactamase), forskolin EC10, beta-lactamase ratio; active means well fitted activation curve with a large enough effect in the signal ratio, with a control signal flat, not every such curve was filed as active; inconclusive means small, poorly fitted or top-dose-only effect, or effect the other way, or a change in a side signal; the % refers to the signal ratio; further: % of control where 0% means no effect
#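 Beta-lactamase reporter under a cAMP responsive element in CHO cells; compounds tested in titration series against EC10 NKH 477, 3 h at 37 °C. Read-out: CCF4 FRET ratio 460nm/530nm (excitation 405nm) giving %Activity, fitted to AC50.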
# * = called active by the depositor; ? = inconclusive; · = not tested or not shown; [ ] = another dose, or the depositor's remark. This is a sample that favours compounds with a hit; in the whole collection about 6% have one here. Unless noted, the call rests on the fitted dose curve; in most records, active means well fitted curve in the direction sought with a large enough effect; inconclusive means small, poorly fitted or top-dose-only effect, or another doubt; inactive means no such curve, though single readings can be large; an effect the other way counts as inactive or inconclusive. Potency means the concentration at half of the fitted maximal effect.
SMILES,HEK293 cAMP ctrl,TSHR agonist,ERK AVP block,CRE-bla Fsk
O=C(O)Cc1[nH]cnc1C(=O)O,4%[11.4 µM],-2%[11.4 µM],9%[11.5 µM],17%[7.6 µM]
c1ccc(CNc2ncnc3nc[nH]c23)cc1,9%[25.6 µM],·,4%[25.7 µM],-5%[17.1 µM]
Cc1noc(C)c1CSc1nc2[nH]ncc2c(=O)n1-c1ccccc1,14%,·,13µM*,10µM*
COc1ccc2[nH]cc(CCNc3nc(-c4cccnc4)nc4ccccc34)c2c1,-24%,4µM*,-26%,?
c1cc2c(cc1-c1cnc3n1CCC3)OCCO2,20µM*,?,16µM*,?
COc1ccc(-c2ccc(=O)n(Cc3cc(=O)n4ccccc4n3)n2)cc1,5%,14%,5%,10µM*
OC[C@@H]1NC[C@@H](O)[C@H]1O,-8%,11%,23%,3%
Cc1ccccc1-n1nc2c(c1NC(=O)c1cc3ccccc3oc1=O)CS(=O)C2 (centres undefined),-9%,-4%,21%,2.5µM*
c1csc(CNc2ncncc2-c2ccoc2)c1,-1%,8%,-23%,-8%
Cc1ccc(NC(=O)CSc2nnc(-c3ccccc3Br)o2)cc1C,15%,20%,5%,-8%
Cc1cccn2c(=O)c3cc(C(=O)NCCN4CCOCC4)c(=N)n(CCc4ccccc4)c3nc12,-11%,-11%,-15%,13µM*
NC(=O)NCC(N)C(=O)O (centres undefined),·,·,14%,·
Clc1ccc2nc(-c3ccccc3)[nH]c2c1,·,·,25µM*,·
COC(=O)[C@@]1(C)C=C[C@@H](Cc2ccccc2)N1C,20µM*,?,3%,-20%
COc1cccc(C2=CC(c3ccc(C)cc3)n3ncnc3N2)c1 (centres undefined),16µM*,?,1%,?
O=c1c(-c2ccc(F)cc2)nc2cnc(N3CCOCC3)nc2n1Cc1ccc(F)cc1,15%,-1%,-24%,?
Cn1c(-c2ccc3c(c2)OCO3)cnc1N,6%,4%,18%,-8%
C[C@@]12CC[C@@H]3[C@H](CCC4=CC(=O)CC[C@]43C)[C@@H]1CC[C@@H]2C(=O)COS(=O)(=O)c1ccc(Br)cc1,4%[11.4 µM],0%[11.4 µM],-20%[11.5 µM],3%[7.6 µM]
CCC(=O)Nc1cccc(NC(=O)c2cc3ccccc3o2)c1,8%,14%,-12%,?
CC1(C)CC[C@]2(C(=O)O)CC[C@]3(C)C(=CC[C@@H]4[C@@]5(C)CC[C@H](O)C(C)(C)[C@@H]5CC[C@@]43C)[C@@H]2C1,-1%,-3%,·,?
Cc1nc2ccc(NC(=O)N3CCOCC3)cc2s1,4%,2%,-12%,-1%
CCC(=O)[C@]12O[C@@]3(C4C(=O)OCCC41)N(CC)C(C)=C(C(=O)OC)C(c1ccccc1)N3C2=O (some centres undefined),-11%[11.4 µM],-4%[11.4 µM],-7%[11.5 µM],·
Nc1c(C(=O)NC2CCCC2)c2nc3ccccc3nc2n1N,6%,-15%,-31%,13µM*
COc1cc(O)c2c(O)c3c(c4c2c1[C@@]1(C4)C(C)=CCCC1(C)C)[C@H](O)[C@@]1(O)CC(=O)C(C(N)=O)=C(O)[C@]1(O)C3=O,13%[11.4 µM],6%[11.4 µM],1%[11.5 µM],?
O=S(=O)(Nc1cccc2ncccc12)c1cccs1,?,?,10%,?
SMILES,HEK293 cAMP ctrl,TSHR agonist,ERK AVP block,CRE-bla Fsk
CCn1cc(C(=O)OCC(=O)OC2CC(C)CCC2C(C)C)c(=O)c2ccc(C)nc21 (centres undefined),?,?,25µM*,?
Cc1cc(NC(=O)CS(=O)(=O)c2cn(Cc3ccccc3Cl)c3ccccc23)no1,25µM*,?,34%,-3%
COc1ccc(-c2nnc(-c3cccnc3)o2)cc1OC,-7%,4%,?,10µM*
COc1ccc2c(c1)c(=O)c(Br)c(C)n2Cc1ccccc1,32µM*,?,59%,?
CC1(C)CC(=O)C(C(c2cccc(O)c2O)C2C(=O)CC(C)(C)CC2=O)C(=O)C1,-5%[11.4 µM],3%[11.4 µM],5%[11.5 µM],-11%[7.6 µM]
O=C(c1cc(C(F)(F)F)cc(C(F)(F)F)c1)N1CCC[C@@]2(CCN(c3ccccc3)C2)C1,6%,-7%,10%,-6%
CCOC(=O)CN(C(=O)Cn1nnc2ccccc21)C(C(=O)NCCOC)c1ccccc1 (centres undefined),7%,-1%,8%,-4%
